# About 11,000 (3.1%) of roughly 360,000 compounds were called active. Entries that show only a call come without a potency. Another 4% or so got no clear call; they are omitted. Calls come from the whole dose curve; as a rule, active = well fitted inhibition curve with a large enough effect; inconclusive = small, poorly fitted or top-dose-only effect; inactive = no such curve, though single readings can be large or run the other way. Many of the other results were omitted from the sample, so actives are more common in it than they were.
# Target: Schistosoma mansoni thioredoxin glutathione reductase (TGR) (UniProt Q962Y6)
# Assay: qHTS Assay for the Inhibitors of Schistosoma Mansoni Peroxiredoxins; note: nearly all actives have a fitted effect of over 60% in size
# Details: purified TGR, DTNB reduction, TNB absorbance 405 nm; series mostly up to 114 µM
# Procedure, shortened: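 First, TGR (20 nM dispensed) and NADPH were mixed with compound. Second, a 15 min room-temperature incubation followed. Third, further NADPH and then DTNB were added to start the reaction. Finally, TNB absorbance was monitored kinetically.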
# Potency is the fitted concentration of half-maximal effect.
row,Compound,Potency
1,Cc1ccc(C)c(Nc2nnc(-c3ccc(C)c(S(=O)(=O)N4CCCCC4)c3)c3ccccc23)c1,inactive
2,COc1ccc(-n2ccn(CC(=O)Nc3ccc(C)c(C)c3)c(=O)c2=O)cc1OC,inactive
3,C=CCN(CC=C)CCOc1ccccc1[N+](=O)[O-],inactive
4,CC(=O)c1ccc(NC(=O)CSc2nc(-c3ccccc3F)nc3c2c(=O)n(C)c(=O)n3C)cc1,inactive
5,CCOC(=O)c1cc(NC(=O)c2ccc(F)cc2)c(=O)n2c1oc1ccccc12,inactive
6,Cc1nc(N2CCOCC2)c2c(C(=O)NCc3cccc(Cl)c3)c(C)oc2n1,inactive
7,Cc1ccc(NC(=O)C2CCCN2C(=O)OCc2ccccc2)cc1C (stereo not drawn),inactive
8,CCCn1nc(C(=O)N2CCCc3ccccc32)c2ccccc2c1=O,inactive
9,COc1cc(Nc2nc(-c3ccc(OC)c(OC)c3)nc3ccccc23)cc(OC)c1,inactive
10,Cc1cccc(-n2ncc(C(=O)N3CCc4ccccc4C3)c2C2CCN(C(=O)OC(C)(C)C)CC2)c1,inactive
11,CC(C)CCN1CCN(C/C=C/c2ccco2)CC1CCO (stereo not drawn),25.1 µM (active)
12,Cc1ccc(CCNC(=O)c2ccc3c(c2)N(Cc2cc(C)ccc2C)C(=O)c2ccccc2S3=O)cc1 (stereo not drawn),inactive
13,CC1=C/C(=N\OS(=O)(=O)c2ccccc2)C=CC1=O,2.24 µM (active)
14,CCN(CC)CCNC(=O)CN1N=C(c2ccc(OC)cc2)CCC1=O,inactive
15,COC(=O)c1nc(NC(=O)c2ccc(F)cc2)n[nH]1,28.2 µM (active)
16,CC(C)c1cc(CN2CCOCC2)cc(C(C)C)c1O,3.98 µM (active)
17,COc1ccc(CNC(=O)COCc2cc(-c3cccs3)on2)cc1OC,inactive
18,CCN(C(=O)CSc1nnc(C)n2c1cc1occc12)c1ccccc1,inactive
19,COc1ccc(N2CCN(C(=O)c3c(C)oc4nc(C)nc(N5CCCC5)c34)CC2)cc1,inactive
20,COc1ccc(OC)c(NC(=O)C2CCCN(S(=O)(=O)c3ccc4c(c3)CCCC(=O)N4)C2)c1 (stereo not drawn),inactive
21,COc1ccc(/C=C(/NC(=O)c2ccccc2)C(=O)Nc2cccc(C(=O)O)c2)cc1,inactive
22,COC(=O)c1ccccc1NC(=O)c1cncc(Br)c1,inactive
23,NC(=O)C1CCN(C(=O)c2cccc(NC(=O)c3nsc4ccccc34)c2)CC1,inactive
24,O=C(Cn1cc(SCc2cccc(Cl)c2)c2ccccc21)N1CCCCC1,inactive
25,Cc1cccc(NC(=O)CN2CCCN(S(=O)(=O)c3ccc(Br)s3)CC2)c1,25.1 µM (active)
26,CCc1ccc(NC(=O)N2CCN(C(=O)c3nsc4ccccc34)CC2)cc1,inactive
27,O=C1N=c2ccccc2=C/C1=C\c1c(O)[nH]c(=S)[nH]c1=O,10 µM (active)
28,COc1ccc2c(Cl)c(C(=O)NCc3ccco3)sc2c1,inactive
